PubChem BioAssay (EPA / NIEHS)
Active and inactive are the calls of the source. How the source made its calls: active means hit-call score of the fitted dose curve at least 0.9, where 1 is the maximum; inactive means score below 0.9.

Test: APR_HepG2_MitoMembPot_24hr: Apredica 24-hour HepG2 Assay for Mitochondrial Membrane Potential (AID 2282911)
Conditions: imaging, actives raise or lower the signal
Outline: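 HepG2, 24 hr dosing, 10 concentrations 0.39–200 uM, 0.5% DMSO final. Live-cell MitoTracker Red CMXRos 250 nM 30 min, then 3.7% formaldehyde fix. HCS fluorescence imaging, 20x; bidirectional fit vs DMSO baseline.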
In the case of CCCCOC(=O)c1ccc(O)cc1, the outcome is reported as “inactive”. With CCCCCCCCCCCC[N+](C)(C)C the outcome was “inactive”. In the case of CCCCCCCC[Si](OCC)(OCC)OCC, the AC50 is reported as 29.8 µM (active). For Clc1cc(Cl)c2c(c1)N=C1CCCCCN1C2, the AC50 was 0.0248 µM (active). With COCC(C)OCC(C)OCC(C)O (centres undefined) the outcome was “inactive”. In the case of CCCCOC(=O)CC(CC(=O)OCCCC)(OC(C)=O)C(=O)OCCCC, the AC50 is reported as 70.8 µM (active). In the case of OC12N=C(c3ccccc3)SC1Cc1cc(Cl)ccc12 (centres undefined), the outcome is reported as “inactive”. For O=C(O)c1ccccc1C(=O)OCc1ccccc1, the outcome was “inactive”. With Cc1cc2c(cc1C(F)(F)F)N(C(=O)Nc1ccc(Oc3cccnc3C)nc1)CC2 the outcome was “inactive”. With Oc1ccccc1 the outcome was “inactive”. In the case of Clc1ccccc1C(c1ccccc1)(c1ccccc1)n1ccnc1, the outcome is reported as “inactive”. With CCN(CC)C(=O)c1cc(S(=O)(=O)Cc2ccccc2)c(N2CCC(c3ccccc3)CC2)cc1N(CC)CCN(C)C the outcome was “inactive”. For CCN(Cc1cccnc1)C(=O)c1cccc(Cl)c1[C@]1(C)C(=O)N(Cc2ccc(OC)cc2OC)c2ccc(Cl)cc21, the AC50 was 50.3 µM (active). For O=c1[nH]sc2ccccc12, the outcome was “inactive”. In the case of CC/C(=C(/CC)c1ccc(O)cc1)c1ccc(O)cc1, the outcome is reported as “inactive”. In the case of O=C(O)c1ccccc1-n1cc(C(=O)O)c(=O)c2cc(Nc3c(F)cc(F)cc3Cl)c(Cl)cc21, the outcome is reported as “inactive”. In the case of CCCC(=O)OCCC(C)C, the outcome is reported as “inactive”. In the case of CC[C@@H]1C[C@H](N(Cc2cc(C(F)(F)F)cc(C(F)(F)F)c2)C(C)=O)c2cc(C(F)(F)F)ccc2N1C(=O)OC(C)C, the AC50 is reported as 0.0358 µM (active). With C[C@]12CC[C@@H]3c4ccc(O)cc4CC[C@H]3[C@@H]1CC[C@H]2O the AC50 was 16.8 µM (active).
